Assay results: the supplement of paper PMC6089552
Out of some 3,200 compounds screened, about 300 (9.4%) showed activity. The sample holds actives, similar compounds and a random draw of the others, so the mix is not that of the screen.

Test system: A673/TR/shEF
Experiment: cell viability (LOESS-normalised, relative to median of negative controls) (log2 ratio); higher = more viable cells (less compound effect), active = hit call of the paper (over 3 MAD below the median)
Settings: treatment time: 72 h
In short: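 A673/TR/shEF Ewing sarcoma cells were plated at 1,500 per well in 384-well plates and cultured with or without doxycycline, added 24 h before compounds, to induce EWS-FLI1 shRNA knockdown. Library compounds at two or more concentrations, alongside DMSO controls, were applied for three days. Cell viability was measured by CellTiter-Glo luminescence on an Envision reader. Readings were LOESS-corrected per plate, divided by the median of negative controls and log2-transformed, and hits were wells lying at least three median absolute deviations from the median of all screened wells.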

[1] = 0.25 µM, library screen: screen1, EWS-FLI1 expression: high (no doxycycline)
[2] = 0.25 µM, library screen: screen1, EWS-FLI1 expression: low (doxycycline-induced shRNA knockdown)
[3] = 2.5 µM, library screen: screen1, EWS-FLI1 expression: high (no doxycycline)
[4] = 2.5 µM, library screen: screen1, EWS-FLI1 expression: low (doxycycline-induced shRNA knockdown)
[5] = 0.25 µM, library screen: screen2, EWS-FLI1 expression: high (no doxycycline)
[6] = 0.25 µM, library screen: screen2, EWS-FLI1 expression: low (doxycycline-induced shRNA knockdown)
[7] = 2.5 µM, library screen: screen2, EWS-FLI1 expression: high (no doxycycline)
[8] = 2.5 µM, library screen: screen2, EWS-FLI1 expression: low (doxycycline-induced shRNA knockdown)
[9] = 0.025 µM, library screen: screen1, EWS-FLI1 expression: high (no doxycycline)
[10] = 0.025 µM, library screen: screen1, EWS-FLI1 expression: low (doxycycline-induced shRNA knockdown)
[11] = 25 µM, library screen: screen1, EWS-FLI1 expression: high (no doxycycline)
[12] = 25 µM, library screen: screen1, EWS-FLI1 expression: low (doxycycline-induced shRNA knockdown)
[13] = 0.103 µM, library screen: screen3, EWS-FLI1 expression: high (no doxycycline)
[14] = 0.103 µM, library screen: screen3, EWS-FLI1 expression: low (doxycycline-induced shRNA knockdown)
[15] = 0.308 µM, library screen: screen3, EWS-FLI1 expression: high (no doxycycline)
[16] = 0.308 µM, library screen: screen3, EWS-FLI1 expression: low (doxycycline-induced shRNA knockdown)
[17] = 0.926 µM, library screen: screen3, EWS-FLI1 expression: high (no doxycycline)
[18] = 0.926 µM, library screen: screen3, EWS-FLI1 expression: low (doxycycline-induced shRNA knockdown)
[19] = 2.8 µM, library screen: screen3, EWS-FLI1 expression: high (no doxycycline)
[20] = 2.8 µM, library screen: screen3, EWS-FLI1 expression: low (doxycycline-induced shRNA knockdown)
[21] = 8.3 µM, library screen: screen3, EWS-FLI1 expression: high (no doxycycline)
[22] = 8.3 µM, library screen: screen3, EWS-FLI1 expression: low (doxycycline-induced shRNA knockdown)
[23] = 25 µM, library screen: screen3, EWS-FLI1 expression: high (no doxycycline)
[24] = 25 µM, library screen: screen3, EWS-FLI1 expression: low (doxycycline-induced shRNA knockdown)

Measured: cell viability (log2)

COc1cc(/C=C/C(=O)/C=C(O)/C=C/c2ccc(O)c(OC)c2)ccc1O
inactive: [1] 0.0822 | [2] 0.0311 | [3] 0.0603 | [4] -0.0173

COC(=O)c1c(C)c2c(c(C)c1OC(C)=O)OC(=O)c1c(C)c(Cl)c(OC(C)=O)c(Cl)c1O2
inactive: [1] 0.0638 | [2] 0.0229 | [3] 0.0457 | [4] -0.0376

C/C1=C2N=C(/C=C3N=C(/C(C)=C4\[N-]C(C(CC(N)=O)C4(C)CCC(=O)NCC(C)OP(=O)([O-])OC4C(CO)OC(n5cnc6cc(C)c(C)cc65)C4O)C4(C)N=C1C(CCC(N)=O)C4(C)CC(N)=O)C(CCC(N)=O)C\3(C)C)C(CCC(N)=O)C/2(C)CC(N)=O.[Co+3] (stereo unspecified)
inactive: [1] -0.0019 | [2] 0.0391 | [3] 0.0729 | [4] 0.0491

COc1cc(CN2CCN(Cc3cccc(Cl)c3)CC2)c([N+](=O)[O-])cc1OC
inactive: [1] 0.103 | [2] 0.0472 | [3] 0.18 | [4] 0.111

CCc1c(C)c(C#N)c2nc3ccccc3n2c1N1CCN(C)CC1
inactive: [1] 0.145 | [2] 0.157 | [3] 0.118 | [4] 0.0375

N#C/C(=C\c1ccc(O)c(O)c1)C(=O)NCCCNC(=O)/C(C#N)=C/c1ccc(O)c(O)c1
inactive: [5] 0.153 | [6] 0.132 | [7] 0.199 | [8] 0.0575

COc1cc(/C=C(\C#N)C(=O)c2ccc(O)c(O)c2)cc(I)c1O
inactive: [5] 0.152 | [6] 0.068 | [7] 0.173 | [8] -0.0106

N#C/C(=C\c1ccc(O)c(O)c1)C(N)=O
inactive: [9] 0.246 | [10] 0.0278 | [2] 0.0878 | [4] 0.0598 | [12] 0.125
active: [3] -0.381 | [11] -0.224
0.319: [1]

N#C/C(=C\c1c[nH]c2ccccc12)C(=O)c1ccc(O)c(O)c1
inactive: [5] 0.155 | [6] 0.0215 | [7] 0.202 | [8] 0.127

N#C/C(=C\c1ccc(O)c(O)c1)C(=O)c1ccc(O)c(O)c1
active: [5] -0.567 | [6] -0.546 | [7] -2.72 | [8] -2.83

c1coc(CN2CCN(Cc3ccc4ccccc4c3)CC2)c1
inactive: [1] 0.0477 | [2] 0.0071 | [3] 0.142 | [4] 0.0832

COc1ccc2c(c1)CCC1C2CCC2(C)C1C[C@@H](O)[C@@H]2O (stereo partly specified)
inactive: [1] 0.105 | [2] 0.0162 | [3] 0.204 | [4] -0.0118

OC[C@H]1O[C@@H](n2cnc3c(NCCc4ccccc4)ncnc32)C(O)[C@H]1O (stereo partly specified)
inactive: [5] 0.15 | [6] 0.163 | [7] 0.0914 | [8] 0.0608

O=C(O)CCC(=O)OCC(NC(=O)C(Cl)Cl)C(O)c1ccc([N+](=O)[O-])cc1 (stereo unspecified)
inactive: 0.025 µM, library screen: screen2, EWS-FLI1 expression: high (no doxycycline) 0.127 | 0.025 µM, library screen: screen2, EWS-FLI1 expression: low (doxycycline-induced shRNA knockdown) 0.0706 | [1] -0.0271 | [2] 0.0474 | [5] 0.193 | [6] -0.0115 | [3] 0.0762 | [4] 0.177 | [7] 0.153 | [8] 0.083 | 25 µM, library screen: screen2, EWS-FLI1 expression: high (no doxycycline) 0.0706 | 25 µM, library screen: screen2, EWS-FLI1 expression: low (doxycycline-induced shRNA knockdown) 0.0478

O=c1c(O)c(-c2cc(O)c(O)c(O)c2)oc2cc(O)ccc12
inactive: [1] 0.128 | [2] -0.0317 | [3] 0.0648 | [4] 0.111

COc1cc(CN2CCN(Cc3cccc(F)c3)CC2)cc2c1OCO2
inactive: [1] 0.0873 | [2] 0.0661 | [3] 0.0312 | [4] 0.0566

COc1ccc(-c2ccc3c(N4CCOC[C@@H]4C)nc(N4CCOC[C@@H]4C)nc3n2)cc1CO
active: [13] -0.268 | [14] -0.292 | [15] -0.621 | [16] -0.525 | [17] -1.05 | [18] -0.821 | [19] -1.66 | [20] -1.37 | [21] -1.89 | [22] -1.59 | [23] -1.94 | [24] -1.78

COc1ccc(-c2ccc3c(N4CCOCC4)nc(N4C[C@@H](C)O[C@@H](C)C4)nc3n2)cc1CO
active: [19] -0.379 | [20] -0.377 | [21] -0.748 | [22] -0.617 | [23] -1.51 | [24] -1.39
inactive: [13] -0.102 | [14] -0.0255 | [15] -0.124 | [16] -0.0614 | [17] -0.171 | [18] -0.169

COc1cc(/C=C2\SC(NC(C)=O)=NC2=O)cc(Br)c1OC
inactive: [1] 0.0313 | [2] 0.0267 | [3] 0.0885 | [4] 0.0962

O=C(O)Cc1cc(I)c(Oc2cc(I)c(O)c(I)c2)c(I)c1
inactive: [1] 0.0518 | [2] 0.0863 | [3] 0.0776 | [4] -0.0191

COC(=O)[C@H](O)[C@H]1C(C)(C)[C@H](O)[C@@H]2CC3=C4CC(=O)O[C@@H](c5ccco5)[C@]4(C)CC[C@@H]3[C@@]1(C)C2=O
inactive: [1] 0.0837 | [2] 0.0423 | [3] 0.0416 | [4] -0.137

COc1ccc(C2NC(=O)NC(C)=C2C(=O)Nc2ccccc2Cl)cc1OC (stereo unspecified)
inactive: [1] 0.0783 | [2] 0.013 | [3] 0.0736 | [4] -0.0647

CCCCCCCC/C=C/CCCCCCCC(=O)OC(CO)COC(=O)CCCCCCCCCCCCCCC (stereo unspecified)
inactive: [5] 0.242 | [6] 0.101 | [7] 0.231 | [8] 0.152

CCCCCCCCCCCCC/C=C/[C@@H](O)[C@@H](N)CO
active: [11] -4.25 | [12] -4.31
inactive: [9] 0.0541 | [10] 0.028 | [1] 0.0998 | [2] 0.0415 | [5] 0.0615 | [6] 0.0389 | [3] 0.0515 | [4] 0.0695 | [7] 0.162 | [8] 0.0866

CCCCCCCCCCCCCCC[C@H](O)[C@H](N)CO
inactive: [5] 0.153 | [6] 0.105 | [7] 0.146 | [8] 0.102

CCC(C)n1ncn(-c2ccc(N3CCN(c4ccc(OC[C@H]5CO[C@](Cn6cncn6)(c6ccc(Cl)cc6Cl)O5)cc4)CC3)cc2)c1=O (stereo partly specified)
inactive: [13] -0.00587 | [14] -0.0322 | [15] 0.0158 | [16] 0.0366 | [17] 0.0942 | [18] 0.0808 | [19] 0.0248 | [20] 0.0437 | [21] -0.13 | [22] 0.0912 | [23] 0.0658 | [24] 0.11

COC(=O)C(O)c1ccccc1 (stereo unspecified)
inactive: [1] 0.0881 | [2] 0.0567 | [3] 0.0992 | [4] 0.015

Nc1ccc2c3c(cccc13)C(=O)NC2=O
inactive: [6] 0.0582 | [7] 0.0677 | [8] 0.123
active: [5] -0.219

COc1cc(/C=C/C=O)cc(OC)c1OC
inactive: [1] 0.0589 | [2] 0.0132 | [3] 0.0586 | [4] 0.0289

OC1C=CC(Br)C(O)C1O (stereo unspecified)
inactive: [5] 0.12 | [6] 0.141 | [7] 0.0654 | [8] 0.0803

FC(F)(F)c1ccc(/C=C/c2nc(COc3ccc(CCCCn4ccnn4)cc3)co2)cc1
active: [13] -0.325 | [15] -0.568 | [16] -0.12 | [17] -0.774 | [18] -0.153 | [19] -1.45 | [20] -0.118 | [21] -1.63 | [22] -0.193 | [23] -1.47 | [24] -0.184
inactive: [14] -0.0943

CC(=O)OC1CC[C@@]2(C)C(CC[C@H]3[C@@H]4CC=C(C(C)=O)[C@@]4(C)C(=O)C[C@@H]32)C1 (stereo partly specified)
inactive: [1] 0.0289 | [2] 0.0314 | [3] 0.141 | [4] 0.0915

COC(=O)C[C@H]1C(C)(C)[C@H](O)[C@@H]2CC3=C4CC(O)O[C@@H](c5ccoc5)[C@]4(C)CCC3[C@@]1(C)C2=O (stereo partly specified)
inactive: [1] 0.0798 | [2] 0.183 | [3] 0.141 | [4] 0.127

C[C@H](NCCc1ccc(O)cc1)[C@H](O)c1ccc(O)cc1
inactive: [13] -0.0282 | [14] 0.0403 | [1] 0.119 | [2] 0.0926 | [5] 0.11 | [6] 0.0788 | [15] 0.0762 | [16] 0.0395 | [17] 0.0419 | [18] 0.0833 | [3] 0.157 | [4] 0.125 | [7] 0.0729 | [8] -0.0642 | [19] 0.0463 | [20] 0.0441 | [21] 0.098 | [22] 0.0382 | [23] 0.0513 | [24] 0.0444

COc1ccc(CCN(C)CCc2ccc(OC)c(OC)c2)cc1OC
inactive: [5] 0.187 | [6] 0.0366 | [7] 0.198 | [8] 0.0294

COc1ccc(CCNCC(O)c2ccc(O)cc2)cc1OC (stereo unspecified)
inactive: [5] 0.167 | [6] -0.0395
active: [7] -0.721 | [8] -0.108

CC1(C)C(=O)C=C[C@]2(C)[C@H]3CC[C@@]4(C)[C@H](c5ccoc5)OC(=O)[C@H]5O[C@]54[C@]3(C)C=C[C@@H]12
inactive: [1] 0.0993 | [2] 0.0207 | [3] 0.1 | [4] 0.161
